The text below walks through data of PubChem BioAssay (NCI).

About 79,000 compounds went through this panel and 15% of them were active in at least one assay; those are over-represented in the sample as a whole. Unmarked numbers belong to inactive results. Activity calls are given as the source filed them. Rule as the data show it: active = growth inhibition above about 70%; inactive = the rest.

Assay [1] is described as follows: NCI Yeast Anticancer Drug Screen. Data for the rad50 strain (AID 155).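 Also: 0% = growth of vehicle-only cultures of the same strain.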 The note with it: S. cerevisiae rad50 strain growth inhibition, hits give high values. In a few lines: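 Cells are treated with compound, grown, and their growth is then scored against vehicle-only cultures of the same repair-deficient yeast strain.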
The nature of assay [2]: NCI Yeast Anticancer Drug Screen. Data for the mec2-1 strain (AID 157). The note with it: S. cerevisiae mec2-1 strain, hits give high values. In a few lines:
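mec2-1 yeast strain, carrying an alteration in DNA damage repair or cell cycle control, was exposed to compounds; growth inhibition was measured relative to vehicle-treated controls.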

Assay [3] is described as follows: NCI Yeast Anticancer Drug Screen. Data for the sgs1 mgt1 strain (AID 161).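 Also: 0% = growth of cultures given vehicle only.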 The note with it: S. cerevisiae sgs1 mgt1 strain, hits give high values. In a few lines: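 Growth of a repair-deficient yeast mutant was monitored after compound treatment and expressed as inhibition relative to vehicle-treated cultures.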
The nature of assay [4]: NCI Yeast Anticancer Drug Screen. Data for the cln2 rad14 strain (AID 165).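 Also: 0% = growth equal to vehicle treated cultures.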 The note with it: S. cerevisiae cln2 rad14 strain, hits give high values. Put shortly: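 Yeast carrying cln2 and rad14 alterations (cell cycle control and DNA damage repair) were exposed to compounds. Growth inhibition was measured against vehicle-treated controls.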
A short description of assay [5]: NCI Yeast Anticancer Drug Screen. Data for the bub3 strain (AID 167). The note with it: S. cerevisiae bub3 mutant strain, hits give high values. Put shortly:
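Part of a panel of yeast mutants defective in DNA damage repair or cell cycle regulation. Each strain is grown with compound, and inhibition is calculated relative to solvent-treated cultures.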

A short description of assay [6]: NCI Yeast Anticancer Drug Screen. Data for the mlh1 rad18 strain (AID 175). The note with it: S. cerevisiae mlh1 rad18 strain growth inhibition, hits give high values. In a few lines:
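Growth inhibition of the yeast strain was measured after compound exposure and expressed relative to vehicle-treated controls. The strain carries defined defects in DNA damage repair.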

The mark [7] stands for this setting: at 5.0 µM (retest, dose inferred, filed as 0.5).
Setting [8] is: at 50.0 µM (retest, dose inferred, filed as 5.0).

`COc1cc(CC(=O)O)c(Cc2ccc3c(c2)Cc2ccccc2-3)cc1OC`: the growth inhibition in assay [1] (setting [7]) was -7%; in assay [1] (setting [8]), 94% (active); in assay [1] (at 50.0 µM), 49%; in assay [2] (setting [7]), 4%; in assay [2] (setting [8]), 77% (active); in assay [2] (at 50.0 µM) it was 53.5%. Besides, the growth inhibition in assay [3] (setting [7]) is -1%; in assay [3] (setting [8]) it was 92% (active); in assay [3] (at 50.0 µM) it was 52.1%; in assay [4] (setting [7]) it was 6%; in assay [4] (setting [8]), 91% (active); in assay [4] (at 50.0 µM), 88.7% (active). Also, the growth inhibition in assay [5] (setting [7]) is -7%; in assay [5] (setting [8]) it was 95% (active); in assay [5] (at 50.0 µM), 94.5% (active); in assay [6] (setting [7]), 2%; in assay [6] (setting [8]), 88% (active); in assay [6] (at 50.0 µM), 47.6%.
On to `COc1ccc(-c2c3c(cc4cc5c(cc24)OCO5)C(=O)OC3)cc1OC`, for which the growth inhibition in assay [1] (setting [7]) is 26%; in assay [1] (setting [8]), 96% (active); in assay [1] (at 50.0 µM) it was 92.5% (active); in assay [2] (setting [7]), 30%; in assay [2] (setting [8]), 96% (active); in assay [2] (at 50.0 µM) it was 93.9% (active). For the same compound, the growth inhibition in assay [3] (setting [7]) is 57%; in assay [3] (setting [8]), 96% (active); in assay [3] (at 50.0 µM), 93.7% (active); in assay [4] (setting [7]), 16%; in assay [4] (setting [8]), 87% (active); in assay [4] (at 50.0 µM) it was 92.3% (active). Moreover, the growth inhibition was 51% in assay [5] (setting [7]); 97% (active) in assay [5] (setting [8]); 92.3% (active) in assay [5] (at 50.0 µM); 62% in assay [6] (setting [7]); 96% (active) in assay [6] (setting [8]); 78.8% (active) in assay [6] (at 50.0 µM).
In the case of `N/C(CC(=O)NOC(=O)c1ccccc1)=N/OC(=O)c1ccccc1`, the growth inhibition in assay [1] (setting [7]) was 55%; in assay [1] (setting [8]), 99% (active); in assay [1] (at 50.0 µM), 99% (active); in assay [2] (setting [7]) it was 19%; in assay [2] (setting [8]), 99% (active); in assay [2] (at 50.0 µM), 99.5% (active). The growth inhibition in assay [3] (setting [7]) is 54%; in assay [3] (setting [8]) it was 62%; in assay [3] (at 50.0 µM), 99.5% (active); in assay [4] (setting [7]), 6%; in assay [4] (setting [8]), 100% (active); in assay [4] (at 50.0 µM), 99% (active). The growth inhibition in assay [5] (setting [7]) is -6%; in assay [5] (setting [8]), 99% (active); in assay [5] (at 50.0 µM), 99.2% (active); in assay [6] (setting [7]) it was 27%; in assay [6] (setting [8]), 99% (active); in assay [6] (at 50.0 µM), 99.2% (active).
As for `Cc1cc(=Nc2ccc3c(c2)c(N)cc(C)[n+]3C)nc(N)n1C`, the growth inhibition in assay [1] (setting [7]) was 84% (active); in assay [1] (setting [8]), 88% (active); in assay [1] (at 50.0 µM), 97.1% (active); in assay [2] (setting [7]), 78% (active); in assay [2] (setting [8]), 95% (active); in assay [2] (at 50.0 µM) it was 92.5% (active). The growth inhibition in assay [3] (setting [7]) is 78% (active); in assay [3] (setting [8]), 61%; in assay [3] (at 50.0 µM), 95.2% (active); in assay [4] (setting [7]), 83% (active); in assay [4] (setting [8]) it was 85% (active); in assay [4] (at 50.0 µM) it was 91.9% (active). For the same compound, the growth inhibition is 75% (active) in assay [5] (setting [7]); 87% (active) in assay [5] (setting [8]); 89.1% (active) in assay [5] (at 50.0 µM); 83% (active) in assay [6] (setting [7]); 90% (active) in assay [6] (setting [8]); 97.5% (active) in assay [6] (at 50.0 µM).
For the compound `CNCCCNc1c2cc(OC)ccc2nc2cccc([N+](=O)[O-])c12`, the growth inhibition in assay [1] (setting [7]) is 9%; in assay [1] (setting [8]), 96% (active); in assay [1] (at 50.0 µM), 82.8% (active); in assay [2] (setting [7]), -10%; in assay [2] (setting [8]), 97% (active); in assay [2] (at 50.0 µM), 88.2% (active). Also, the growth inhibition is 49% in assay [3] (setting [7]); 94% (active) in assay [3] (setting [8]); 78.3% (active) in assay [3] (at 50.0 µM); 41% in assay [4] (setting [7]); 98% (active) in assay [4] (setting [8]); 85.3% (active) in assay [4] (at 50.0 µM). Besides, the growth inhibition is -31% in assay [5] (setting [7]); 52% in assay [5] (setting [8]); 55.5% in assay [5] (at 50.0 µM); 41% in assay [6] (setting [7]); 97% (active) in assay [6] (setting [8]); 78.6% (active) in assay [6] (at 50.0 µM).
Regarding `Cc1ccccc1C(CC(=O)O)C(C)c1ccccc1` (centres undefined), the growth inhibition was 14% in assay [1] (setting [7]); 53% in assay [1] (setting [8]); 20.5% in assay [1] (at 50.0 µM); 18% in assay [2] (setting [7]); 53% in assay [2] (setting [8]); 88.8% (active) in assay [2] (at 50.0 µM). Moreover, the growth inhibition is 9% in assay [3] (setting [7]); 66% in assay [3] (setting [8]); 77.9% (active) in assay [3] (at 50.0 µM); 13% in assay [4] (setting [7]); 60% in assay [4] (setting [8]); 73.2% (active) in assay [4] (at 50.0 µM). Moreover, the growth inhibition is 32% in assay [5] (setting [7]); 80% (active) in assay [5] (setting [8]); 97.2% (active) in assay [5] (at 50.0 µM); 12% in assay [6] (setting [7]); 45% in assay [6] (setting [8]); 86.2% (active) in assay [6] (at 50.0 µM).
As for `Cc1cc(NC(=S)SCc2ccc(F)cc2)c([N+](=O)[O-])cc1C`, the growth inhibition in assay [1] (setting [7]) is 57%; in assay [1] (setting [8]), 98% (active); in assay [1] (at 50.0 µM), 98.7% (active); in assay [2] (setting [7]) it was 36%; in assay [2] (setting [8]), 99% (active); in assay [2] (at 50.0 µM), 98.8% (active). Further, the growth inhibition was 87% (active) in assay [3] (setting [7]); 99% (active) in assay [3] (setting [8]); 98.5% (active) in assay [3] (at 50.0 µM); 19% in assay [4] (setting [7]); 97% (active) in assay [4] (setting [8]); 98.8% (active) in assay [4] (at 50.0 µM). Moreover, the growth inhibition is 48% in assay [5] (setting [7]); 92% (active) in assay [5] (setting [8]); 99% (active) in assay [5] (at 50.0 µM); 94% (active) in assay [6] (setting [7]); 98% (active) in assay [6] (setting [8]); 99.1% (active) in assay [6] (at 50.0 µM).
On to `COc1cc(/C=C\C(=O)c2cccc(O)c(=O)c2)cc(OC)c1OC`, for which the growth inhibition in assay [1] (setting [7]) was -3%; in assay [1] (setting [8]), 53%; in assay [1] (at 50.0 µM), 69.1%; in assay [2] (setting [7]), 1%; in assay [2] (setting [8]) it was 65%; in assay [2] (at 50.0 µM), 50.5%. Further, the growth inhibition in assay [3] (setting [7]) was 16%; in assay [3] (setting [8]), 83% (active); in assay [3] (at 50.0 µM), 63.5%; in assay [4] (setting [7]), -15%; in assay [4] (setting [8]) it was 50%; in assay [4] (at 50.0 µM), 5.6%. In addition, the growth inhibition in assay [5] (setting [7]) was 2%; in assay [5] (setting [8]) it was 67%; in assay [5] (at 50.0 µM) it was 65.5%; in assay [6] (setting [7]) it was 7%; in assay [6] (setting [8]), 89% (active); in assay [6] (at 50.0 µM) it was 54.9%.
